This note sets out measurements from PubChem BioAssay (EPA / NIEHS).

In assay [1] the target is Peroxisome proliferator-activated receptor gamma (Homo sapiens) (UniProt P37231). As to the kind of experiment: OT_PPARg_PPARgSRC1_1440: Odyssey Thera (OT) 24-hour Protein-Complementation Assay for Peroxisome Proliferator-activated Receptor Gamma/ SRC-1 Co-activator (AID 2283388; active = hit-call score of the fitted dose curve at least 0.9, where 1 is the maximum;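 note: nuclear to cytoplasmic ratio of reconstituted Venus YFP fluorescence in fixed imaged cells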). The method, boiled down: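 Readout is the 488 nm N/C fluorescence ratio from fixed, Draq5-stained HEK293T cells after 24 h compound exposure. Cells carried transiently transfected PPARg and SRC-1 fused to Venus fragments, transfected 48 h before treatment.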
Sequence of Peroxisome proliferator-activated receptor gamma (Homo sapiens) (P37231 whole entry, looked up, the tested form may be a part): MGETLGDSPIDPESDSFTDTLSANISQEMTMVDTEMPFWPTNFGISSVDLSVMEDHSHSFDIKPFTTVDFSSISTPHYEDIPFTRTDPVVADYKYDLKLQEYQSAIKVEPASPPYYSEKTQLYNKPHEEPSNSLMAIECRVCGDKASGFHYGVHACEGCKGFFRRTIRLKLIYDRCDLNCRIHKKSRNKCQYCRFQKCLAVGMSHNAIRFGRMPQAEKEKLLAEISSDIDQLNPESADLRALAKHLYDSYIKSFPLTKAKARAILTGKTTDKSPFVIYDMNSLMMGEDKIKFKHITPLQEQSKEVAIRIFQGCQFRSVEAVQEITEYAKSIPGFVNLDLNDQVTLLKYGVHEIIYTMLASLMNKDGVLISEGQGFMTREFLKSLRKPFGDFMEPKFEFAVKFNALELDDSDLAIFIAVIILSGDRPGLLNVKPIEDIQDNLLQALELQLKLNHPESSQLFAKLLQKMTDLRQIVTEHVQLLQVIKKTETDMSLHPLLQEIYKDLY

A short description of assay [2]: CEETOX_H295R_OHPREG: CeeTox H295R High-throughput Steroidogenesis Assay for OH-Pregnenolone (OHPREG) (AID 2283434). The settings on record: actives raise or lower the signal. The method, boiled down:
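Hormone levels in spent medium were measured by tandem mass spectrometry following liquid-liquid extraction. Cells (H295R) had been forskolin-stimulated (10 uM, 48 h) before a 48 h chemical exposure at 0.1% DMSO, with activity fitted in both directions against DMSO.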

Assay [3] is described as follows: CEETOX_H295R_OHPROG: CeeTox H295R High-throughput Steroidogenesis Assay for OH-Progesterone (OHPROG) (AID 2283435).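 For AC50: human adrenal H295R cells primed 48 h with 10 µM forskolin.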 The conditions noted are these: actives raise or lower the signal. The method, boiled down:
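H295R adrenal cells prestimulated 48 h with 10 uM forskolin, then exposed 48 h to chemical (0.1% DMSO final). 17alpha-hydroxyprogesterone in medium quantified by HPLC-MS/MS; bidirectional fit versus DMSO, with MTT viability measured in the same wells.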

Assay [4] can be described thus: CEETOX_H295R_ANDR: CeeTox H295R High-throughput Steroidogenesis Assay for Androstenedione (ANDR) (AID 2283436). The conditions noted are these: actives raise or lower the signal. The method, boiled down:
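Read-out is androstenedione secreted into medium, measured by tandem mass spectrometry after liquid-liquid extraction. Cells were H295R, dosed for 48 h per modified OECD 456; activity fitted in both directions relative to DMSO.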

Assay [5] in a line: CEETOX_H295R_11DCORT: CeeTox H295R High-throughput Steroidogenesis Assay for 11-Deoxycortisol (11DCORT) (AID 2283432).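 For AC50: 11-deoxycortisol secreted into the medium measured by LC-MS/MS.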 The conditions noted are these: actives raise or lower the signal. The method, boiled down: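 Adrenal carcinoma line H295R, run per OECD 456 with minor changes, was forskolin-stimulated (10 uM, 48 h) before a 48 h chemical exposure at 0.1% DMSO. Secreted 11-deoxycortisol was quantified by HPLC-MS/MS.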

The nature of assay [6]: CEETOX_H295R_CORTIC: CeeTox H295R High-throughput Steroidogenesis Assay for Corticosterone (CORTIC) (AID 2283437).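 Note: corticosterone secreted into medium quantified by mass spectrometry.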 The settings on record: actives raise or lower the signal. The method, boiled down: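 Corticosterone secreted into medium is measured by reverse-phase HPLC with tandem MS following liquid-liquid extraction. Cells are forskolin-stimulated (10 uM, 48 h) before 48 h test exposure; activity fitted in both directions against DMSO.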

Assay [7] in a line: CEETOX_H295R_CORTISOL: CeeTox H295R High-throughput Steroidogenesis Assay for Cortisol (AID 2283438).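 Note: cortisol secreted into medium quantified by LC-MS/MS.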 The settings on record: actives raise or lower the signal. The method, boiled down: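 Forskolin-primed H295R cells (10 uM, 48 h) treated 48 h with test chemical in 0.1% DMSO. Cortisol in medium quantified by MTBE extraction and HPLC-MS/MS; bidirectional fit vs DMSO, MTT viability in same wells.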

A short description of assay [8]: CEETOX_H295R_DOC: CeeTox H295R High-throughput Steroidogenesis Assay for DOC (AID 2283439). The settings on record: actives raise or lower the signal. The method, boiled down:
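H295R cells prestimulated 48 h with 10 uM forskolin, then exposed 48 h to test chemical (0.1% DMSO final). Medium 11-deoxycorticosterone measured by HPLC-MS/MS after MTBE extraction; bidirectional fit vs DMSO, viability checked by MTT in same wells.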

Calls of active or inactive are those of the source. Rule for the calls, unless noted: active = hit-call score of the fitted dose curve at least 0.9, where 1 is the maximum; inactive = score below 0.9.

For the molecule `COc1cccc(C(=O)NN(C(=O)c2cc(C)cc(C)c2)C(C)(C)C)c1C`, the result in assay [1] and in assay [2] was inactive.
As a reminder, the AC50 is the concentration at which the activity in the assay is half-maximal. Consider `CN(C)C(=O)Nc1cccc(C(F)(F)F)c1`, for which the outcome in assay [1] and in assay [2] was inactive. In addition, in assay [3], the AC50 was 52.6 µM (active).
For the molecule `CC(COc1ccc(Oc2ccccc2)cc1)Oc1ccccn1` (centres undefined), the outcome in assay [1], in assay [2], in assay [3] and in assay [4] was inactive.
`FC(F)C(F)(F)OCC(Cn1cncn1)c1ccc(Cl)cc1Cl` (centres undefined): the result in assay [1], in assay [5], in assay [2], in assay [3], in assay [6] and in assay [7] was inactive. Further, the result in assay [8] was inactive.
Regarding `COP(=O)(OC)OC(Br)C(Cl)(Cl)Br` (centres undefined), the outcome in assay [1] was inactive.
On to `COc1ccc(C(=CC(=O)N2CCOCC2)c2ccc(Cl)cc2)cc1OC`, for which the call in assay [1], in assay [5], in assay [2], in assay [3], in assay [4] and in assay [6] was inactive. The molecule was called inactive in assay [8]. In addition, the AC50 in assay [7] is 35.2 µM (active).
For the molecule `CCC(=O)Nc1ccc(Cl)c(Cl)c1`, the outcome in assay [1] and in assay [2] was inactive. Moreover, the AC50 in assay [3] was 3.97 µM (active); in assay [4] it was 3.89 µM (active).
Consider `CNc1cnn(-c2cccc(C(F)(F)F)c2)c(=O)c1Cl`, for which the call in assay [1], in assay [2], in assay [3], in assay [6], in assay [7] and in assay [8] was inactive. Further, in assay [5], the AC50 is 11.5 µM (active).
With `CCCOCC(=Nc1ccc(Cl)cc1C(F)(F)F)n1ccnc1`, the outcome in assay [1], in assay [5] and in assay [6] was inactive. For the same molecule, the AC50 was 0.377 µM (active) in assay [2], 0.147 µM (active) in assay [3], 0.105 µM (active) in assay [7] and 0.165 µM (active) in assay [8].
As for `Nc1nc(N)nc(NC2CC2)n1`, the outcome in assay [5], in assay [2], in assay [3], in assay [6], in assay [7] and in assay [8] was inactive.
Take `CCNc1nc(Cl)nc(NC(C)(C)C#N)n1`: the call in assay [1], in assay [5], in assay [2], in assay [3], in assay [6] and in assay [7] was inactive. Moreover, the call in assay [8] was inactive.
As to `CCCSP(=O)(OCC)SCCC`, the result in assay [1], in assay [5], in assay [2], in assay [3], in assay [4] and in assay [6] was inactive. Moreover, the molecule was called inactive in assay [7] and in assay [8].
